# PubChem BioAssay
# Active and inactive are the calls of the source.
# What was measured:
# [1] = small molecules captured by biotinylated probe aFSTL3 – biochemical, small-molecule microarray, fluorescence 635/667, stem cell growth factor project, primary screen (AID 1064); conditions: higher = more signal;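 further: measures binding of the biotinylated anti-FSTL3 antibody to printed compounds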
# [2] = binders from COS7 lysate, DM2A8 probe, primary screen, torsin A project, cell lysate, small-molecule microarray, fluorescence 635/667 (AID 1065); conditions: higher = more signal, COS7 lysate expressing mutant human TOR1A
# [3] = small molecules captured by biotinylated probe aFGF2 – biochemical, small-molecule microarray, fluorescence 635/667, stem cell growth factor project, primary screen (AID 1067); conditions: higher = more signal;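 further: measures binding of biotinylated aFGF2 protein to printed compounds on slides; z-score merges feature fluorescence and signal-to-noise across triplicate slides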
# [4] = small molecules captured by biotinylated probe aFGF10 – biochemical, small-molecule microarray, fluorescence 635/667, stem cell growth factor project, primary screen (AID 1071); conditions: higher = more signal;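 further: score merges 667 nm spot intensity and signal to noise from triplicate slides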
# [5] = biological target: Neurogenic locus notch homolog protein 2 (Homo sapiens) (UniProt Q04721); test: small molecules binding Notch2 protein – biochemical, small-molecule microarray, 635 nm fluorescence, stem cell growth factors, primary screen (AID 1073); conditions: higher = more signal
# Neurogenic locus notch homolog protein 2 (Homo sapiens), sequence (Q04721 whole entry, looked up, canonical isoform): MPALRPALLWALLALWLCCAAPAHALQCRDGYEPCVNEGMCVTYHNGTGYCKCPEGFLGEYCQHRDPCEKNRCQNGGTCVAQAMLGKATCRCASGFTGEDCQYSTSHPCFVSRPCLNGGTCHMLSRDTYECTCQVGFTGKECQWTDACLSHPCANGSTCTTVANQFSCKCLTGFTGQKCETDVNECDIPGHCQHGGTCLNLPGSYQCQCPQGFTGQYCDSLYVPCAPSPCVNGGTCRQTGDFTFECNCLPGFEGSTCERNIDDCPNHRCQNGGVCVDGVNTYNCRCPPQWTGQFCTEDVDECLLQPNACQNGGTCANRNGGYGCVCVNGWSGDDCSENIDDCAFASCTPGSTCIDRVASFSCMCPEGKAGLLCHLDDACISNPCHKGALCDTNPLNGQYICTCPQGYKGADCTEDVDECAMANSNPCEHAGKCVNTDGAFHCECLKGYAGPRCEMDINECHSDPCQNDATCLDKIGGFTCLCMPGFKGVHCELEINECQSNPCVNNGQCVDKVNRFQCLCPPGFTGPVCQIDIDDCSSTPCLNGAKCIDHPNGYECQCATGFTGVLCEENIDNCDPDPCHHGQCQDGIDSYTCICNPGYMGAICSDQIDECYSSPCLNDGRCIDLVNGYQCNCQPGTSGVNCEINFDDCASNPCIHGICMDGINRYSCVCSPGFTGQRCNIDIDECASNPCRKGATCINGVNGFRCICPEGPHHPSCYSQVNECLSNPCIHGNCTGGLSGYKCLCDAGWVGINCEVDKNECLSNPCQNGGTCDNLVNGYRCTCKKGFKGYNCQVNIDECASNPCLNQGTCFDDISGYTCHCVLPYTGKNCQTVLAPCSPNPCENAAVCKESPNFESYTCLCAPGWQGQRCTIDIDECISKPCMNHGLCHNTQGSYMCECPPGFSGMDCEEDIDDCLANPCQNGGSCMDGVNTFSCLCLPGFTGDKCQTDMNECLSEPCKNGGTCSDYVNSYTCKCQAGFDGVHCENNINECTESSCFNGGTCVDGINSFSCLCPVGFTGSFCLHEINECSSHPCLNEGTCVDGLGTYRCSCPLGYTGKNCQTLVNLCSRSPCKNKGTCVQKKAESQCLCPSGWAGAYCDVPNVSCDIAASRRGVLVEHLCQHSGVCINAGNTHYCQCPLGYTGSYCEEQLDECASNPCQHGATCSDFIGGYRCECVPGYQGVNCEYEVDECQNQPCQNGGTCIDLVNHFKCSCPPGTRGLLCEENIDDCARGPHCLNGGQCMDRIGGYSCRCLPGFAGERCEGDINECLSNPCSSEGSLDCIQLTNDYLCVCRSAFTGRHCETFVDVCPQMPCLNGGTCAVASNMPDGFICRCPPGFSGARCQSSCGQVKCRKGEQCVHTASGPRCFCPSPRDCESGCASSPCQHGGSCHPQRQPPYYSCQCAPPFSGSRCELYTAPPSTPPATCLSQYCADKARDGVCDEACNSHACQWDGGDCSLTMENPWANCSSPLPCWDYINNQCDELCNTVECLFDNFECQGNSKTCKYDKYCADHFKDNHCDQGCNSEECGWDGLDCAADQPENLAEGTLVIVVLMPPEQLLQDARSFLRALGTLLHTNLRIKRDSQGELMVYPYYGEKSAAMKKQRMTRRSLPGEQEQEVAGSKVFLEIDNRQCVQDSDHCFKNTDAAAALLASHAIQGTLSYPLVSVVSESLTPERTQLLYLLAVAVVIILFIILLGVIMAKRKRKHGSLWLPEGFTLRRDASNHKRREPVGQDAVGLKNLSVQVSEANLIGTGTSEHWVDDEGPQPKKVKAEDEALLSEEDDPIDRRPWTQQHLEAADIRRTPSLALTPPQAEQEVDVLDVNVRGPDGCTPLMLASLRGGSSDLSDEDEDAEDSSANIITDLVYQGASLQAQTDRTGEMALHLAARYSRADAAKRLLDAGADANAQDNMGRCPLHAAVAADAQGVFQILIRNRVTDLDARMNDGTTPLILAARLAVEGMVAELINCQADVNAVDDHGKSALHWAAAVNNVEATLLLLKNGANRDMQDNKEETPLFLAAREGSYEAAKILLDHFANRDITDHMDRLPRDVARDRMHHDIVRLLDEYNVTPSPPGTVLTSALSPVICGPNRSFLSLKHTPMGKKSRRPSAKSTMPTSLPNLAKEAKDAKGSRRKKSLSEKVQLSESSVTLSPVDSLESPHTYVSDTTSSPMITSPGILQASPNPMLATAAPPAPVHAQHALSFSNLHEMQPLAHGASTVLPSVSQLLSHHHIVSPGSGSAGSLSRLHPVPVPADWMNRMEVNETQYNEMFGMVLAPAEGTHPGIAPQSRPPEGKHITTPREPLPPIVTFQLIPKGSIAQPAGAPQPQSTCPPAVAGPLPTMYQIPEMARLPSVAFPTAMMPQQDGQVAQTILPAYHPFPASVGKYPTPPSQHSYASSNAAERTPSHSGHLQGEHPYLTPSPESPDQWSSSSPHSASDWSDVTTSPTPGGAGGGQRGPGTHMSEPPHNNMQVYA
# [6] = biological target: Pro-neuregulin-1, membrane-bound isoform (Homo sapiens) (UniProt Q02297); test: small molecules binding neuregulin-1 protein – biochemical, small-molecule microarray, fluorescence 635/667, psychiatric disease protein project, primary screen (AID 1075); conditions: NRG1 binding, 635 nm fluorescence, higher = more signal;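 further: score combines 667 nm spot fluorescence with signal to noise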
# [7] = tested on: Neuregulin-1 EGF-like domain; test: small molecules binding NRG1 EGF domain – biochemical, small-molecule microarray, 635 nm fluorescence, primary screen (AID 1081); conditions: higher = more signal;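 further: binding of the protein to compounds printed on small-molecule microarray slides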
# [8] = FRG1 expression reporter modulators in myotubes – cell-based, C2C12 myotubes, firefly/Renilla luciferase, luminescence, FRG1 inhibition for FSHD, primary screen (AID 1084); conditions: FRG1 promoter luciferase, higher = more signal, called active from +8 up or from −8 down
# [9] = small molecules captured by biotinylated probe aFST – biochemical, small-molecule microarray, fluorescence 635/667, stem cell growth factor project, primary screen (AID 1086); conditions: higher = more signal;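 further: score merges 667 nm fluorescence with signal-to-noise of each printed compound spot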
# [10] = binders of probe aHhip on microarray, primary screen, stem cell growth factor project, biochemical, small-molecule microarray, fluorescence 635/667 (AID 1087); conditions: higher = more signal;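 further: score merges spot fluorescence at 667nm with spot signal to noise ratio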
# [11] = tested on: PRMT1 (protein arginine N-methyltransferase 1); test: small molecules binding arginine methyltransferase PRMT1 – biochemical, small-molecule microarray, 635 nm fluorescence, primary screen (AID 1088); conditions: higher = more signal;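 further: binding of Prmt1 protein to compounds spotted on small-molecule microarray slides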
# [12] = growth effects on S. cerevisiae YJM789 – YJM789 clinical isolate, OD600, 24 h, basal, primary screen (AID 1089); conditions: higher = more signal, called active from +8 up or from −8 down;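 further: growth of clinical yeast isolate S. cerevisiae YJM 789 seeded 1000 cells per well; test concentration not given here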
# [13] = S. pombe growth modifiers, basal conditions – strain 972, OD600, 24 h, no modulator, primary screen (AID 1090);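 further: basal condition with compound alone and no growth modifier present; test concentration not given here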; conditions: S. pombe 972 growth, higher = more signal, called active from +8 up or from −8 down
# [14] = budding yeast growth modifiers under rapamycin – strain BY4716, OD600, 96 h, primary screen (AID 1091); further: test concentration not given here; conditions: S. cerevisiae BY4716 + rapamycin, higher = more signal, called active from +8 up or from −8 down
# [15] = biological target: Torsin-1A-interacting protein 2 (Homo sapiens) (UniProt Q8NFQ8); test: small molecules binding lysate-expressed LULL1 – cell lysate, human LULL1 lysate, 635/667 nm fluorescence, primary screen (AID 1092); conditions: small-molecule microarray, hLULL1 lysate binding, 635 nm fluorescence; higher = more signal;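 further: probe is lysate of COS7 cells overexpressing human LULL1; score merges per-feature 667 nm fluorescence with signal-to-noise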
# [16] = optical density change of DRC41 E. coli – strain DRC41, OD650, 24 h, E. coli filamentation project, primary screen (AID 1093);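 further: MC1000 strain lacking acrAB efflux and sulA so SOS filamentation is blocked; test concentration not given here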; conditions: E. coli DRC41 growth, higher = more signal, called active from +8 up or from −8 down
# [17] = probe aLefty2 binding to arrayed compounds – biochemical, biotinylated probe, 635/667 nm fluorescence, primary screen (AID 1094); conditions: small-molecule microarray, higher = more signal;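 further: score merges spot fluorescence near 667 nm with spot signal-to-noise ratio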
# [18] = tested on: Noggin (protein binding on small-molecule microarray); test: small molecules binding Noggin protein – biochemical, 635/667 nm fluorescence, primary screen (AID 1095); conditions: 635 nm fluorescence, higher = more signal;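 further: score merges 667 nm feature fluorescence with signal to noise over triplicate slides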
# [19] = biological target: Neurogenic locus notch homolog protein 3 (Homo sapiens) (UniProt Q9UM47); test: small molecules binding NOTCH3 protein – biochemical, 635/667 nm fluorescence, primary screen (AID 1096); conditions: small-molecule microarray, 635 nm fluorescence, higher = more signal
# Neurogenic locus notch homolog protein 3 (Homo sapiens), sequence (Q9UM47 whole entry, looked up): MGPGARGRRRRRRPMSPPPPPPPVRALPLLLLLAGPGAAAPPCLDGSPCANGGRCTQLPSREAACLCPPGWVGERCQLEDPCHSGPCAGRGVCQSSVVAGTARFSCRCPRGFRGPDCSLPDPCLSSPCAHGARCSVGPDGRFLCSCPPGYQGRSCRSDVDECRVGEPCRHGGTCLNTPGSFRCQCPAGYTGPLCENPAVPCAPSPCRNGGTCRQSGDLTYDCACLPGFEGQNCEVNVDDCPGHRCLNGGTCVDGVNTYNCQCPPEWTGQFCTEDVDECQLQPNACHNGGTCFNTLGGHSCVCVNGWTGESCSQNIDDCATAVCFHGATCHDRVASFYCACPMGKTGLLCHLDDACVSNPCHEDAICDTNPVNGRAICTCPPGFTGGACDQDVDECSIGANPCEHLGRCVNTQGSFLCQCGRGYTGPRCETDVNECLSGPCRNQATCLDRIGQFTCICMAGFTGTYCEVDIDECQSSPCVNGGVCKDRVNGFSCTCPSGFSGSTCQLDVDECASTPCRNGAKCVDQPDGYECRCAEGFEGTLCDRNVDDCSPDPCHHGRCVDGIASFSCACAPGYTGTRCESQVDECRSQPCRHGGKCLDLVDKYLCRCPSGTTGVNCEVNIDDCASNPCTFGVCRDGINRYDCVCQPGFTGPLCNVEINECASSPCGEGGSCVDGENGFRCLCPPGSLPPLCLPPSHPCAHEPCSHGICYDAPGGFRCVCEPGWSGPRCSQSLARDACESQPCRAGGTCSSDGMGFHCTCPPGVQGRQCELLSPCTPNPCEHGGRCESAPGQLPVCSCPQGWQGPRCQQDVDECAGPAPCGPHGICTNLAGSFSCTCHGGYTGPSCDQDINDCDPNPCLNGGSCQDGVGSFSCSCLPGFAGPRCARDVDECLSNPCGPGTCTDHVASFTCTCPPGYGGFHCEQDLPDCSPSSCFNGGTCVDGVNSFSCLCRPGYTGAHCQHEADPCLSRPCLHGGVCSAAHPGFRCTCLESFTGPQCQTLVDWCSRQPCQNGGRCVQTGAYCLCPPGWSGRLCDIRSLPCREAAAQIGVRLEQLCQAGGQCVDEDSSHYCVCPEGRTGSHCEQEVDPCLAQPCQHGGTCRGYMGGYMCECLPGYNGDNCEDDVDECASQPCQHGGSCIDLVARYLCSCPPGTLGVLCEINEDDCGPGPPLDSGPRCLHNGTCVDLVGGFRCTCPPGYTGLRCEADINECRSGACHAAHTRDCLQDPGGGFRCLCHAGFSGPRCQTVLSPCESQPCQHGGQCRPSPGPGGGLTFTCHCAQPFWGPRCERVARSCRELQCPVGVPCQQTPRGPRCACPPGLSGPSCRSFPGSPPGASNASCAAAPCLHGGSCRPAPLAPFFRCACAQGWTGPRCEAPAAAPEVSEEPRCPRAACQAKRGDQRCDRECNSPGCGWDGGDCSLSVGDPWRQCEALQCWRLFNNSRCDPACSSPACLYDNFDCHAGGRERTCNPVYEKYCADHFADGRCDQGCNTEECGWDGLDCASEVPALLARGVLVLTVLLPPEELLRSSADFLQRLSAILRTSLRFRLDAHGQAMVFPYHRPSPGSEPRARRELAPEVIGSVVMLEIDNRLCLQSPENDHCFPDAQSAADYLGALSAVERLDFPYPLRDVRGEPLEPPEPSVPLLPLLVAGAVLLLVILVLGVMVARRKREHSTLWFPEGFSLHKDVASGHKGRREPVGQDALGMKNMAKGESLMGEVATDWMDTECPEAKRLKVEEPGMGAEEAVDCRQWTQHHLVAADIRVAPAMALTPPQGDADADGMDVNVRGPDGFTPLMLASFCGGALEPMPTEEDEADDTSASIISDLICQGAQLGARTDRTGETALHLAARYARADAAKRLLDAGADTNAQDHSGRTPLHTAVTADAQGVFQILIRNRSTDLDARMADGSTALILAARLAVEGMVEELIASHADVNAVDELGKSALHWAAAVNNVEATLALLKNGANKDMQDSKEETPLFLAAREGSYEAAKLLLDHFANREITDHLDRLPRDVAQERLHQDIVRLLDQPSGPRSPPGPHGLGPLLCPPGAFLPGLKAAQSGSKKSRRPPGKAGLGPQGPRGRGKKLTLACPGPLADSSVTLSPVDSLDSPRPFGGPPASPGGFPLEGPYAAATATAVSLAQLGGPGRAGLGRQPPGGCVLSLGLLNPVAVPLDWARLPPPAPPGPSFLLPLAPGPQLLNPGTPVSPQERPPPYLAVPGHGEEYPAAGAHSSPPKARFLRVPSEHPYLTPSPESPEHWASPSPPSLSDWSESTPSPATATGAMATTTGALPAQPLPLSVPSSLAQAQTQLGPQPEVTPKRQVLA
# [20] = probe aEGFR binding to arrayed compounds – biochemical, biotinylated probe, 635/667 nm fluorescence, primary screen (AID 1097); conditions: small-molecule microarray, higher = more signal;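 further: probe is a biotinylated anti-EGFR antibody binding compounds printed on slides; score combines fluorescence near 667 nm and signal to noise of each spot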
smiles,measurement,setting,value
COCCOC(=O)N1C(=O)[C@@]2(c3ccccc31)[C@H](c1ccc(OCCO)cc1)N1[C@H](c3ccccc3)[C@H](c3ccccc3)OC(=O)[C@H]1[C@@H]2C(=O)NC[C@H](O)c1ccccc1,composite z-score,[1],-0.115
same,composite z-score,[2],0.537
same,composite z-score,[3],0.0276
same,composite z-score,[4],0.228
same,composite z-score,[5],0.614
same,composite z-score,[6],1.52
same,composite z-score,[7],1.35
same,z-score,[8],-1.51 (inactive)
same,composite z-score,[9],0.576
same,composite z-score,[10],-0.0753
same,composite z-score,[11],1.53
same,z-score,[12],2.2 (inactive)
same,z-score,[13],0.892 (inactive)
same,z-score,[14],6.77 (inactive)
same,composite z-score,[15],3.09
same,z-score,[16],-0.0625 (inactive)
same,composite z-score,[17],0.187
same,composite z-score,[18],1.19
same,composite z-score,[19],1.04
same,composite z-score,[20],-0.0759
C=CCOC(=O)[C@@H]1[C@H]2C(=O)O[C@H](c3ccccc3)[C@H](c3ccccc3)N2[C@H](c2ccc(OCCOC(=O)[C@@H]3C[C@@H]4C(=O)N[C@@H](CCCCNC(C)=O)C(=O)N4[C@@H]3c3ccc(O)cc3)cc2)[C@@]12C(=O)Nc1ccc(I)cc12,composite z-score,[1],-0.101
same,composite z-score,[2],0.0133
same,composite z-score,[3],-0.0502
same,composite z-score,[4],0.722
same,composite z-score,[5],0.971
same,composite z-score,[6],0.767
same,composite z-score,[7],1.16
same,z-score,[8],0.0976 (inactive)
same,composite z-score,[9],0.4
same,composite z-score,[10],-0.0346
same,composite z-score,[11],1.54
same,z-score,[12],0.0797 (inactive)
same,z-score,[13],0.994 (inactive)
same,z-score,[14],2.96 (inactive)
same,composite z-score,[15],2.15
same,z-score,[16],-0.101 (inactive)
same,composite z-score,[17],-0.0248
same,composite z-score,[18],1.42
same,composite z-score,[19],1.13
same,composite z-score,[20],0.15
O=C1O[C@H](c2ccccc2)[C@H](c2ccccc2)N2[C@H]1[C@@H](C(=O)NC[C@H](O)c1ccccc1)[C@]1(C(=O)Nc3ccccc31)[C@H]2c1ccccc1OCCO,composite z-score,[1],0.0095
same,composite z-score,[2],0.142
same,composite z-score,[3],-0.0024
same,composite z-score,[4],0.555
same,composite z-score,[5],0.0225
same,composite z-score,[6],0.851
same,composite z-score,[7],1.2
same,z-score,[8],-1.13 (inactive)
same,composite z-score,[9],-0.821
same,composite z-score,[10],-0.445
same,composite z-score,[11],1.55
same,z-score,[12],0.837 (inactive)
same,z-score,[13],0.468 (inactive)
same,z-score,[14],4.03 (inactive)
same,composite z-score,[15],2.92
same,z-score,[16],2.05 (inactive)
same,composite z-score,[17],-0.181
same,composite z-score,[18],1.71
same,composite z-score,[19],0.723
same,composite z-score,[20],-0.109
COC(=O)[C@@]1(Cc2ccc(OC)cc2)[C@H]2c3cc(C(=O)N(C)C)n(Cc4cc(F)c(F)c(F)c4)c3C[C@H]2CN1C(=O)c1ccccc1,composite z-score,[1],0.831
same,composite z-score,[2],-0.136
same,composite z-score,[3],0.329
same,composite z-score,[4],0.594
same,composite z-score,[5],1.74
same,composite z-score,[6],1.81
same,composite z-score,[7],1.08
same,z-score,[8],2.19 (inactive)
same,composite z-score,[9],1.24
same,composite z-score,[10],0.987
same,composite z-score,[11],0.456
same,z-score,[12],0.725 (inactive)
same,z-score,[13],0.129 (inactive)
same,z-score,[14],4.07 (inactive)
same,composite z-score,[15],3.44
same,z-score,[16],-0.909 (inactive)
same,composite z-score,[17],0.625
same,composite z-score,[18],-0.217
same,composite z-score,[19],1.04
same,composite z-score,[20],0.58
O=C1C[C@@](C(=O)NCc2ccccc2)(c2ccc([N+](=O)[O-])cc2)[C@@H](c2ccc(CO)cc2I)N1C1CCCCC1,composite z-score,[1],1.95
same,composite z-score,[2],0.379
same,composite z-score,[3],0.347
same,composite z-score,[4],0.352
same,composite z-score,[5],1.08
same,composite z-score,[6],0.819
same,composite z-score,[7],1.29
same,z-score,[8],-0.524 (inactive)
same,composite z-score,[9],1.3
same,composite z-score,[10],0.368
same,composite z-score,[11],1.55
same,z-score,[12],1.2 (inactive)
same,z-score,[13],0.856 (inactive)
same,z-score,[14],3.33 (inactive)
same,composite z-score,[15],2.38
same,z-score,[16],1.04 (inactive)
same,composite z-score,[17],0.569
same,composite z-score,[18],0.924
same,composite z-score,[19],1.12
same,composite z-score,[20],0.695
CN(C)CCCC[C@@H]1NC(=O)[C@H]2C[C@@H](C(=O)NCCCCCCNC(=O)CS)[C@@H](c3ccc(O)cc3)N2C1=O,composite z-score,[1],0.0462
same,composite z-score,[2],0.576
same,composite z-score,[3],-0.116
same,composite z-score,[4],0.165
same,composite z-score,[5],-0.549
same,composite z-score,[6],0.848
same,composite z-score,[7],1.11
same,z-score,[8],1.15 (inactive)
same,composite z-score,[9],-0.337
same,composite z-score,[10],-0.125
same,composite z-score,[11],1.17
same,z-score,[12],-1.22 (inactive)
same,z-score,[13],-0.225 (inactive)
same,z-score,[14],-0.342 (inactive)
same,composite z-score,[15],3.31
same,z-score,[16],0.937 (inactive)
same,composite z-score,[17],-0.0785
same,composite z-score,[18],1.58
same,composite z-score,[19],0.196
same,composite z-score,[20],-0.173
CO[C@H]1O[C@H](CO)[C@@H](OC(=O)c2ccc(Br)cc2)[C@@H]2OC(=O)[C@H](Cc3cccc(Br)c3)C/C=C/C[C@@H](Cc3cccc(Br)c3)C(=O)O[C@@H]12,composite z-score,[1],0.174
same,composite z-score,[2],0.665
same,composite z-score,[3],0.0376
same,composite z-score,[4],1.12
same,composite z-score,[5],1.43
same,composite z-score,[6],1.43
same,composite z-score,[7],1.06
same,z-score,[8],0.374 (inactive)
same,composite z-score,[9],0.551
same,composite z-score,[10],0.319
same,composite z-score,[11],1.47
same,z-score,[12],-0.73 (inactive)
same,z-score,[13],0.16 (inactive)
same,z-score,[14],-0.0347 (inactive)
same,composite z-score,[15],1.08
same,z-score,[16],-0.972 (inactive)
same,composite z-score,[17],0.0717
same,composite z-score,[18],0.553
same,composite z-score,[19],1.04
same,composite z-score,[20],0.158
O=[N+]([O-])c1ccc(C[n+]2ccc(-c3ccc(CO)cc3)cc2)o1,composite z-score,[1],-0.217
same,composite z-score,[2],0.239
same,composite z-score,[3],-0.0266
same,composite z-score,[4],0.165
same,composite z-score,[5],1.29
same,composite z-score,[6],1.52
same,composite z-score,[7],0.373
same,z-score,[8],-0.721 (inactive)
same,composite z-score,[9],0.273
same,composite z-score,[10],0.0373
same,composite z-score,[11],1.47
same,z-score,[12],-0.612 (inactive)
same,z-score,[13],-15.5 (active)
same,z-score,[14],0.196 (inactive)
same,composite z-score,[15],1.71
same,z-score,[16],-0.818 (inactive)
same,composite z-score,[17],-0.129
same,composite z-score,[18],0.526
same,composite z-score,[19],1.16
same,composite z-score,[20],-0.0703
